According to PubChem BioAssay (EPA / NIEHS):
Active and inactive are the calls of the source. How the source made its calls: active means hit-call score of the fitted dose curve at least 0.9, where 1 is the maximum; inactive means score below 0.9.

read-out: Interleukin-6 (IL6), IL6 (gene 3569); assay: BSK_CASM3C_IL6: BioMAP Diversity Plus: CASM3C Assay for Interleukin-6 (IL6) Biomarker Activity for (AID 2283040); conditions: primary human coronary artery smooth muscle cells; actives raise or lower the signal

| Compound | outcome | AC50 |
| --- | --- | --- |
| O=P(Oc1ccccc1)(Oc1ccccc1)Oc1ccccc1 | inactive | – |
| N#Cc1cc([N+](=O)[O-])ccc1N | inactive | – |
| ClC(Cl)c1ccccc1 | inactive | – |
| Cc1ccc2c(c1N)C(=O)c1ccccc1C2=O | inactive | – |
| CCNc1nc(Cl)nc(NC(C)(C)C)n1 | inactive | – |
| O=C(O)C(Cl)Cl | inactive | – |
| CCCCC(CC)COP(=O)(Oc1ccccc1)Oc1ccccc1 (centres undefined) | inactive | – |
| OCC(F)(F)OC(F)(F)C(F)(F)OC(F)(F)CO | inactive | – |
| c1cc2c3c(cccc3c1)CC2 | inactive | – |
| COP(N)(=S)OC | inactive | – |
| CCCCC(CC)COC(=O)c1c(Br)c(Br)c(Br)c(Br)c1C(=O)OCC(CC)CCCC (centres undefined) | inactive | – |
| O=C(O)C(F)(F)OC(F)(F)C(F)(F)OC(F)(F)C(=O)O | inactive | – |
| O=P1(N(CCCl)CCCl)NCCCO1 (centres undefined) | inactive | – |
| N#Cc1c(-c2ccc(Cl)cc2)[nH]c(C(F)(F)F)c1Br | – | 1.18 µM (active) |
| O=P(OCC(Br)CBr)(OCC(Br)CBr)OCC(Br)CBr (centres undefined) | inactive | – |
| C=CC(=O)OCC(CC)(COC(=O)C=C)COC(=O)C=C | – | 2.11 µM (active) |
| O=C(O)C=CC(F)(C(F)(F)F)C(F)(F)F | inactive | – |
| OCC1CO1 (centres undefined) | inactive | – |
| CC(Cl)CN(C)C (centres undefined) | inactive | – |
| CCOP(=S)(NC(C)C)Oc1ccccc1C(=O)OC(C)C (centres undefined) | inactive | – |
| CCOS(=O)(=O)OCC | inactive | – |
| CCC(C)(C)c1ccc(O)cc1 | inactive | – |
| Cc1c([N+](=O)[O-])cc2c(c1[N+](=O)[O-])C(C)(C)CC2(C)C | inactive | – |
| CCCN(CCC)c1c([N+](=O)[O-])cc(C(C)C)cc1[N+](=O)[O-] | inactive | – |
| Cc1cccc(N)c1 | inactive | – |
| c1ccc2c(c1)Nc1ccccc1S2 | inactive | – |
| CC(Cl)(Cl)C(=O)O | inactive | – |
| O=S(=O)(F)C(F)(F)C(F)(F)C(F)(F)C(F)(F)C(F)(F)C(F)(F)C(F)(F)C(F)(F)F | inactive | – |

read-out: Tissue plasminogen activator (tPA), PLAT (gene 5327); assay: BSK_BE3C_tPA: BioMAP Diversity Plus: BE3C Assay for Tissue plasminogen activator (tPA) Biomarker Activity (AID 2283041); conditions: primary human bronchial epithelial cells; actives raise or lower the signal;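 on outcome: tPA level quantified by ELISA one day after compound addition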
In short: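 Primary human bronchial epithelial cells in the BE3C system, exposed to compound for 24 h. tPA was quantified by ELISA; DMSO served as baseline, with gain or loss of signal fitted. Cytotoxicity checked in parallel cultures by SRB total-protein staining.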

| Compound | outcome | AC50 |
| --- | --- | --- |
| O=P(Oc1ccccc1)(Oc1ccccc1)Oc1ccccc1 | inactive | – |
| N#Cc1cc([N+](=O)[O-])ccc1N | inactive | – |
| ClC(Cl)c1ccccc1 | inactive | – |
| Cc1ccc2c(c1N)C(=O)c1ccccc1C2=O | inactive | – |
| CCNc1nc(Cl)nc(NC(C)(C)C)n1 | inactive | – |
| O=C(O)C(Cl)Cl | inactive | – |
| CCCCC(CC)COP(=O)(Oc1ccccc1)Oc1ccccc1 (centres undefined) | – | 3.09 µM (active) |
| OCC(F)(F)OC(F)(F)C(F)(F)OC(F)(F)CO | inactive | – |
| c1cc2c3c(cccc3c1)CC2 | inactive | – |
| COP(N)(=S)OC | inactive | – |
| CCCCC(CC)COC(=O)c1c(Br)c(Br)c(Br)c(Br)c1C(=O)OCC(CC)CCCC (centres undefined) | inactive | – |
| O=C(O)C(F)(F)OC(F)(F)C(F)(F)OC(F)(F)C(=O)O | inactive | – |
| O=P1(N(CCCl)CCCl)NCCCO1 (centres undefined) | inactive | – |
| N#Cc1c(-c2ccc(Cl)cc2)[nH]c(C(F)(F)F)c1Br | inactive | – |
| O=P(OCC(Br)CBr)(OCC(Br)CBr)OCC(Br)CBr (centres undefined) | inactive | – |
| C=CC(=O)OCC(CC)(COC(=O)C=C)COC(=O)C=C | – | 5.46 µM (active) |
| O=C(O)C=CC(F)(C(F)(F)F)C(F)(F)F | inactive | – |
| OCC1CO1 (centres undefined) | inactive | – |
| CC(Cl)CN(C)C (centres undefined) | inactive | – |
| CCOP(=S)(NC(C)C)Oc1ccccc1C(=O)OC(C)C (centres undefined) | inactive | – |
| CCOS(=O)(=O)OCC | inactive | – |
| CCC(C)(C)c1ccc(O)cc1 | inactive | – |
| Cc1c([N+](=O)[O-])cc2c(c1[N+](=O)[O-])C(C)(C)CC2(C)C | – | 10.6 µM (active) |
| CCCN(CCC)c1c([N+](=O)[O-])cc(C(C)C)cc1[N+](=O)[O-] | inactive | – |
| Cc1cccc(N)c1 | inactive | – |
| c1ccc2c(c1)Nc1ccccc1S2 | inactive | – |
| CC(Cl)(Cl)C(=O)O | inactive | – |
| O=S(=O)(F)C(F)(F)C(F)(F)C(F)(F)C(F)(F)C(F)(F)C(F)(F)C(F)(F)C(F)(F)F | inactive | – |

read-out: Interleukin-8 (IL8), CXCL8 (gene 3576); assay: BSK_CASM3C_IL8: BioMAP Diversity Plus: CASM3C Assay for Interleukin-8 (IL8) Biomarker Activity (AID 2283042); conditions: primary human coronary artery smooth muscle cells; actives raise or lower the signal;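 further: IL-8 protein level quantified by ELISA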

| Compound | outcome | AC50 |
| --- | --- | --- |
| O=P(Oc1ccccc1)(Oc1ccccc1)Oc1ccccc1 | inactive | – |
| N#Cc1cc([N+](=O)[O-])ccc1N | inactive | – |
| ClC(Cl)c1ccccc1 | inactive | – |
| Cc1ccc2c(c1N)C(=O)c1ccccc1C2=O | inactive | – |
| CCNc1nc(Cl)nc(NC(C)(C)C)n1 | inactive | – |
| O=C(O)C(Cl)Cl | inactive | – |
| CCCCC(CC)COP(=O)(Oc1ccccc1)Oc1ccccc1 (centres undefined) | inactive | – |
| OCC(F)(F)OC(F)(F)C(F)(F)OC(F)(F)CO | inactive | – |
| c1cc2c3c(cccc3c1)CC2 | inactive | – |
| COP(N)(=S)OC | inactive | – |
| CCCCC(CC)COC(=O)c1c(Br)c(Br)c(Br)c(Br)c1C(=O)OCC(CC)CCCC (centres undefined) | inactive | – |
| O=C(O)C(F)(F)OC(F)(F)C(F)(F)OC(F)(F)C(=O)O | inactive | – |
| O=P1(N(CCCl)CCCl)NCCCO1 (centres undefined) | inactive | – |
| N#Cc1c(-c2ccc(Cl)cc2)[nH]c(C(F)(F)F)c1Br | – | 0.277 µM (active) |
| O=P(OCC(Br)CBr)(OCC(Br)CBr)OCC(Br)CBr (centres undefined) | inactive | – |
| C=CC(=O)OCC(CC)(COC(=O)C=C)COC(=O)C=C | – | 6.3 µM (active) |
| O=C(O)C=CC(F)(C(F)(F)F)C(F)(F)F | inactive | – |
| OCC1CO1 (centres undefined) | inactive | – |
| CC(Cl)CN(C)C (centres undefined) | inactive | – |
| CCOP(=S)(NC(C)C)Oc1ccccc1C(=O)OC(C)C (centres undefined) | inactive | – |
| CCOS(=O)(=O)OCC | inactive | – |
| CCC(C)(C)c1ccc(O)cc1 | inactive | – |
| Cc1c([N+](=O)[O-])cc2c(c1[N+](=O)[O-])C(C)(C)CC2(C)C | inactive | – |
| CCCN(CCC)c1c([N+](=O)[O-])cc(C(C)C)cc1[N+](=O)[O-] | inactive | – |
| Cc1cccc(N)c1 | inactive | – |
| c1ccc2c(c1)Nc1ccccc1S2 | inactive | – |
| CC(Cl)(Cl)C(=O)O | inactive | – |
| O=S(=O)(F)C(F)(F)C(F)(F)C(F)(F)C(F)(F)C(F)(F)C(F)(F)C(F)(F)C(F)(F)F | inactive | – |
